PubChem BioAssay (Tox21)
Inconclusive results are not listed. Entries that show only a call come without a potency. The source made the active and inactive calls. Calls come from the whole dose curve; as a rule, active = well fitted cell-killing curve with a large enough effect in the repeat runs; inconclusive = weak or mixed curves, or effect the other way; inactive = no such curve, though single readings can be large or run the other way.

Assay: qHTS assay to identify small molecule antagonists of the progesterone receptor (PR) signaling pathway - cell viability counter screen (AID 1346798); note: nearly all actives have a fitted effect of over 50% in size
Conditions: PR-UAS-bla HEK293T viability, CellTiter-Glo luminescence, 16 h; series mostly up to 92.4 µM
Excerpt: National Center for Advancing Translational Sciences [NCATS]
NIH Chemical Genomics Center [NCGC]
U.S. Environmental Protection Agency [EPA]
National Institutes of Environmental Health Sciences [NIEHS]
National Toxicology Program [NTP]
U.S. Food and Drug Administration [FDA]
Progesterone receptor (PR), a nuclear hormone receptor, plays an important role in development, metabolic homeostasis and reproduction. It is activated by the steroid hormone progesterone. Endocrine disrupting chemicals (EDCs) and their interactions with steroid hormone receptors like PR causes disruption of normal endocrine function. To identify the compounds that inhibit PR signaling, a PR-UAS-bla GripTite cell line i.e. PR-UAS-bla HEK293T (Invitrogen, Carlsbad, CA, USA) containing a beta-lactamase reporter gene under the control of an UAS response element was used to screen Tox21 10K compound library. The cytotoxicity of the Tox21 compound library against the PR-bla cell line was tested in parallel by measuring the cell viability using CellTiter-Glo assay in the same wells.
Tox21 Assay Protocol Summary:
PR-UAS-bla HEK293T cells were dispensed at 3,000 cells/4 uL of assay medium containing 2% charcoal stripped FBS per well into black wall/clear-bottom 1536-well plates using a Multidrop Combi (ThermoFisher Scientific, Waltham, MA) dispenser. After the assay plates were incubated at a 37C and 5% CO2 for 4 hr, 23 nL of compounds dissolved in DMSO, positive controls or DMSO only was transferred to the assay plate by a Pintool station (Kalypsys, San Diego, CA), followed by addition of 1 uL of R5020 in assay medium using a Flying Reagent Dispenser (FRD, Aurora Discovery, San Diego, CA). The plates were incubated at 37C and 5% CO2 for 16 hr. Then 1 uL of LiveBLAzer B/G FRET substrate was added using a Flying Reagent Dispenser, the plates were incubated at room temperature for 2 hours, and fluorescence intensity was measured by an Envision plate reader (PerkinElmer, Shelton, CT). For cell viability readout that measures cytotoxicity, 4 uL/well of CellTiter-Glo reagent was added into the assay plates using a FRD. After 30 min incubation at room temperature, the luminescence intensity in the plates was measured using a ViewLux (PerkinElmer) plate reader.
Potency is the fitted concentration of half-maximal effect.

| Structure (SMILES) | Potency |
| --- | --- |
| N=C(N=C(N)N)N1CCOCC1 | inactive |
| N#Cc1c(F)cccc1F | inactive |
| CCOc1ccc(NC(=O)CC(C)=O)cc1 | inactive |
| CCN(CC)CCNC(C(=O)OCCC(C)C)c1ccccc1 (stereo not given) | inactive |
| CC(=O)/C=C/C1C(C)=CCCC1(C)C (stereo not given) | inactive |
| CCOC(=S)SSC(=S)OCC | inactive |
| C1=Cc2ccccc2C1 | inactive |
| C=CC(=O)OCC(C)OCC(C)OCC(C)OC(=O)C=C (stereo not given) | inactive |
| Cc1ccc(C(C)c2ccc(C)c(C)c2)cc1C | inactive |
| CC[C@@H]1C[C@H](N(Cc2cc(C(F)(F)F)cc(C(F)(F)F)c2)C(C)=O)c2cc(C(F)(F)F)ccc2N1C(=O)OC(C)C | inactive |
| CC1=CC(=O)/C(=C(/C)O)C(=O)O1 | inactive |
| CCCCCCCCC(CO)CCCCCC (stereo not given) | inactive |
| COc1ccccc1OC(=O)Oc1ccccc1OC | inactive |
| CCCCCCCCCC(=O)OCC | inactive |
| Cc1ccc2c(ccc3ccccc32)c1 | inactive |
| Cc1ccc(C(N)=O)cc1N | inactive |
| C=CC(C)(CCC=C(C)C)OC(=O)c1ccccc1 (stereo not given) | inactive |
| O=C(c1ccccc1)c1ccc2n1CCC2C(=O)O (stereo not given) | inactive |
| CC1(C)[C@H]2CC[C@]1(C)[C@H](O)C2 | inactive |
| CC1=CCC(C(C)C)C=C1 (stereo not given) | inactive |

| Structure (SMILES) | Potency |
| --- | --- |
| CC(C)(C)C1CCCCC1O (stereo not given) | inactive |
| c1ccc(-c2nc[nH]c2-c2ccccc2)cc1 | inactive |
| CCCCCCCCCCCCCCCC(=O)OC/C=C(C)/C=C/C=C(C)/C=C/C1=C(C)CCCC1(C)C | inactive |
| CCOC(=O)CC(=O)c1cc(F)c(Cl)nc1Cl | inactive |
| O=C1c2cccc(O)c2C(=O)c2c(O)cc(CO)cc21 | inactive |
| CNS(=O)(=O)Cc1ccc2[nH]cc(CCN(C)C)c2c1 | inactive |
| CCCC[C@H]1CN(CC2CCOCC2)C(=O)OC12CCN(C1(C)CCN(C(=O)c3c(C)ncnc3C)CC1)CC2 | inactive |
| O=C(O)C1CCC(C(=O)O)CC1 (stereo not given) | inactive |
| CN1CCN(C2=Nc3ccccc3Sc3ccc(Cl)cc32)CC1 | inactive |
| CC(C)c1ccccc1C(C)C | inactive |
| COCCOCCOCCOCCOC | 21.7 µM (active) |
| COCCO | inactive |
| CCN(CC)CCc1nc(-c2ccccc2)no1 | inactive |
| Cc1ccc(C)o1 | inactive |
| NC(N)=NN=C(/C=C/c1ccc([N+](=O)[O-])o1)/C=C/c1ccc([N+](=O)[O-])o1 | 23.7 µM (active) |
| O=C(NS(=O)(=O)/C=C/c1cccs1)c1ccc(F)cc1Br | inactive |
| CCCCCOC(=O)COc1cc(N2C(=O)C3=C(CCCC3)C2=O)c(F)cc1Cl | inactive |
| Nc1nc(N)c(-c2ccccc2)s1 | inactive |
| C=Cc1c(C)c2cc3[nH]c(cc4nc(cc5nc(cc1[nH]2)C(C)=C5CCC(=O)O)C(CCC(=O)O)=C4C)c(C)c3C=C | inactive |
| CC(O)C1CCCCC1 (stereo not given) | inactive |
